HPGD block: inhibitors of human 15-hydroxyprostaglandin dehydrogenase (HPGD); actives 4.3% (n = 150,000); purified HPGD, NADH fluorescence kinetic, PGE2 substrate; AID 894; Potency, µM, without a hit: at the highest dose activity change, negative = inhibition, actives largely listed as inhibitors; also: potency is read from the fitted curve at half-maximal effect
Target sequence (P15428 whole entry, looked up): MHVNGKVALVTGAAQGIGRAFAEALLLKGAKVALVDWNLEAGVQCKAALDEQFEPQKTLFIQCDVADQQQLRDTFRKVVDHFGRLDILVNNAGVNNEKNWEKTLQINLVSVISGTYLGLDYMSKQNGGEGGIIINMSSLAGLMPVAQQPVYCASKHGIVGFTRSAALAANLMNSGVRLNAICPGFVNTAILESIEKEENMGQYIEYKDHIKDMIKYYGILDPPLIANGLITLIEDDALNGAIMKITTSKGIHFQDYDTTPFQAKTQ
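NADH formation kinetics: reaction with 30 uM PGE2 and 1 mM NAD+ (final), 20 nM enzyme, Tris-HCl pH 8 with Tween 20, after 15 min compound preincubation at room temperature. Fluorescence change, last versus first of five reads.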
IMPase Li cell: membrane-permeable IMPase blocker, potentiated with lithium | CHO-M1 cells, IP1 TR-FRET (IP-One), carbachol + lithium | Potency, µM (top dose mostly 59.4 µM), for inactives: at the highest dose activity, negative = IMPase inhibition, usual class: inhibitors | actives 0.35% (n = 210,000); active = well fitted curve in the direction sought with a large enough effect; inconclusive = small, poorly fitted or top-dose-only effect, or another doubt; inactive = no such curve, though single readings can be large; an effect the other way counts as inactive or inconclusive;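 also: IP1 builds up when IMPase is blocked and the TR-FRET signal falls; potency is read from the fitted curve at half-maximal effect; plate controls were basal vehicle for no effect and high inhibitor control for full effect; nearly all actives have a fitted effect of over 50% in size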
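Test compounds were applied to CHO-M1 cells previously cultured for 16–30 h at 2000 per well. A small lithium amount accompanied them; after 30 min at 37C, IP1 was quantified by TR-FRET.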
IMPase inh: cell-permeable inhibitors of inositol monophosphatase (IMPase). inhibition (IP1 accumulation), % at 46.1 µM. CHO-M1 cells, IP1 accumulation, HTRF TR-FRET ratio. 120,000 tested, under 10 active. P97697; active = well fitted curve in the direction sought with a large enough effect in the signal ratio, not every such curve was filed as active; inconclusive = small, poorly fitted or top-dose-only effect, or a change in a side signal; inactive = no such curve, though single readings can be large or run the other way; the % refers to the signal ratio;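 also: cells stimulated with carbachol in lithium chloride buffer; plate controls were DMSO basal wells for no effect and reference inhibitor wells for full effect; higher means more IMPase inhibition seen as more IP1 and lower FRET ratio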
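CHO-M1, 2000 cells/well, cultured 16–30 h; cpd up to 46 uM; carbachol (50 uM solution, stimulation buffer w/ 50 mM LiCl, pH 7.4), 30 min 37C; IP-One TR-FRET, 10 min RT; Ex 320/Em 665, 620; Hill-fit AC50.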
NPSR antag: antagonists of human neuropeptide S receptor cAMP signaling; Q6W5P4; CHO-NPSR cells, cAMP TR-FRET, antagonist mode; Potency, µM (highest dose often 38.3 µM), without a hit: at the top dose activity change, negative = inhibition, most hits filed as inhibitors; actives 1% (n = 220,000); AID 1461; active = well fitted curve in the direction sought with a large enough effect; inconclusive = small, poorly fitted or top-dose-only effect, or another doubt; inactive = no such curve, though single readings can be large; an effect the other way counts as inactive or inconclusive; also: potency is read from the fitted curve at half-maximal effect; nearly all actives have a fitted effect of over 50% in size
Target sequence (Q6W5P4 whole entry, looked up): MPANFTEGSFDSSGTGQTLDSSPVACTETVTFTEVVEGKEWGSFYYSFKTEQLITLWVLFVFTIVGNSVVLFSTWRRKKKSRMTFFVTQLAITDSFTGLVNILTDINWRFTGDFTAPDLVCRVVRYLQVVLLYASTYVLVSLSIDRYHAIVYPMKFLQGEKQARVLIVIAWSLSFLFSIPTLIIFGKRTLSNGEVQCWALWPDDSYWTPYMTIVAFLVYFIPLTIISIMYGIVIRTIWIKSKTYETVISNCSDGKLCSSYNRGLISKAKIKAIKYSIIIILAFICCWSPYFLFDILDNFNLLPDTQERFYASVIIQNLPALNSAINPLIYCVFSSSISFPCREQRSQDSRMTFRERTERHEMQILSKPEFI
ALDH1A1 block: ALDH1A1 (human) enzyme inhibition. Purified ALDH1A1, NADH fluorescence, propionaldehyde substrate. Potency, µM (series often up to 75.3 µM), for the others: top-dose activity, negative = inhibition, actives largely listed as inhibitors. actives 7.3% (n = 220,000). AID 1030;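 also: potency is read from the fitted curve at half-maximal effect; plate controls were no enzyme wells and a reference inhibitor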
PNC inhibitor: blocks assembly of the perinucleolar compartment | PC3M PTB-GFP, PNC prevalence imaging, 16 h; active compounds read low | activity change (PNC), negative = inhibition, % at 10 µM | actives 3.1% (n = 140,000);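 active = readout at or below -70, meaning at least 70% loss of cells showing the perinucleolar compartment, a nuclear body marking cancer cells; inconclusive = readout between -30 and a set limit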;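 also: plate controls were DMSO wells for no effect and camptothecin positive control wells for full effect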
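PC3M cells stably expressing PTB-GFP, 750–1000 cells/well, treated 16 h at 37 °C with compound (23 nl of library stock), in duplicate. After paraformaldehyde fixation and Hoechst stain, imaged at 20x; PNC prevalence scored by image analysis.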
Starred values were filed as active, the others as inactive; ? = inconclusive; / = not tested or not shown; [ ] = remark or other dose. Most compounds without a hit are left out; they make up all but 11% or so of the library. Unless noted, calls follow the shape of the dose curve; as a rule, active = well fitted inhibition curve with a large enough effect (not every such curve was filed as active); inconclusive = small, poorly fitted or top-dose-only effect, or another doubt; inactive = no such curve, though single readings can be large or run the other way. Unless noted, % is scaled to controls: 0 for no effect and ±100 for the full control effect.

SMILES	HPGD block	IMPase Li cell	IMPase inh	NPSR antag	ALDH1A1 block	PNC inhibitor
O=C(NC1CCCC1)C(c1ccccc1)N(Cc1ccc2c(c1)OCO2)C(=O)Cc1cccs1 (stereo not given)	-6.4%	21.2%	11.2	-30.0%[46.1 µM]	1.0%	?
COC(=O)c1ccc(S(=O)(=O)NCCSc2nnc3c4ccccc4n(C)c3n2)cc1	?	?	4.7	?	15.8µM*	15.7
N#CCCN(Cc1cccnc1)S(=O)(=O)c1ccc(S(=O)(=O)N2CCCCCC2)cc1	-3.6%	14.7%[38.3 µM]	17.2	-4.9%[46.1 µM]	?	39.7
O=C(c1ccc2c(c1)OCO2)N1CCCC(c2ccccc2)C1 (stereo not given)	/	/	19.2	2.1%[46.1 µM]	?	-6.8
CC(=O)OCC1CCCC2=C(C)C(=O)CCC21COC(C)=O (stereo not given)	1.9%	-5.2%	/	5.0%	4.8%	-109.0*
CCC(C)(C)n1nnnc1C(c1cc2cc(C)cc(C)c2[nH]c1=O)N1CCCC1 (stereo not given)	-17.7%	4.1%	-14.0	-14.0%[46.1 µM]	?	?
CSC1=NCCN1S(=O)(=O)c1ccc(C)cc1	/	-3.4%	/	10.7%	8.0%	/
CC(C)NC(=O)c1ccc2c(=O)n(C3CCCC3)c(=S)[nH]c2c1	-4.6%	0.0%[38.3 µM]	2.2	-7.2%[46.1 µM]	0.447µM*	?
CC1CCN(c2c(NCc3ccc(C(=O)NCc4ccco4)cc3)c(=O)c2=O)CC1	11.2µM*	3.0%	/	-55.7%	1.8%	54.8
CC(C)(C)c1ccc(C(=O)NC(=S)NCC2CCCO2)cc1 (stereo not given)	/	/	-2.8	-16.7%[46.1 µM]	?	-19.3
COc1cc(NC(=S)N2CCN(c3ccccn3)CC2)c(OC)cc1Cl	28.2µM*	0.2%	/	5.8%	?	5.2
O=C(c1ccccc1)c1ccc(N2CCOCC2)c(NC(=O)c2ccco2)c1	-17.4%	14.8%	?	?	31.6µM*	0.1
CC1(C)CCCC2=C1CC1C(=O)N(N)C(=O)C1C2 (stereo not given)	/	/	/	9.1%	-6.8%	/
CC(=O)Nc1ccc(S(=O)(=O)N(C)c2ccccc2)cc1	-12.4%	-4.6%[38.3 µM]	4.6	-3.8%[46.1 µM]	1.1%	27.8
O=C(O)c1ccccc1-n1ncc2c1/C(=C/c1ccc(Cl)cc1)CC2	/	/	/	30.3%	22.4µM*	/
CN(C)c1ccc(C(=S)N2CCN(C(=S)Nc3ccccc3)CC2)cc1	/	6.4%	/	-13.0%	?	/
N#CC1=C(S)N(c2ccccc2)C(c2ccco2)NC1=O (stereo not given)	/	-0.4%	/	-8.4%	-2.9%	/
Cc1nn(-c2ccccc2)c2c1C(c1ccc(Br)s1)C(C#N)=C(N)O2 (stereo not given)	/	11.5%	/	-21.1%	3.16µM*	/
Cc1nn(-c2ccccc2)c(Cl)c1CN(C(=O)CCl)c1ccc(Cl)cc1	-22.4%	17.5%	/	?	7.08µM*	11.8
Cc1nc(C)c(-c2csc(NCc3ccco3)n2)s1	-13.1%	33.1%[38.3 µM]	1.4	-11.0%[46.1 µM]	-1.9%	36.1
CCOc1cc(C(=O)NCCN2CCOCC2)cc(OCC)c1OCC	-7.8%	7.2%	-7.2	-0.9%[46.1 µM]	2.3%	-100.0*
O=C1C(Cl)=C(N2CCN(Cc3ccccc3)CC2)C(=O)N1c1ccccc1	-6.5%	57.4%[38.3 µM]	4.0	?	?	?
COc1ccc(-c2n[nH]c(=S)n2C2CCCCC2)cc1	17.8µM*	-4.5%[38.3 µM]	1.8	0.1%[46.1 µM]	?	?
CC1=NN(c2ccccc2)C(=O)/C1=C\c1ccc(Br)s1	28.2µM*	4.4%	/	6.2%	7.94µM*	-22.5
CC(NC(=O)C1CCCC1)C1CC2CCC1C2 (stereo not given)	28.2µM*	-8.4%	/	19.3%	-3.8%	15.1
SMILES	HPGD block	IMPase Li cell	IMPase inh	NPSR antag	ALDH1A1 block	PNC inhibitor
Cc1ccc(/C=N/NC(=O)c2cccs2)o1	-17.2%	2.4%	/	9.9%	-7.5%	-82.5*
O=C(CC(=O)c1ccccc1)Nc1cc(C(F)(F)F)ccc1Cl	-7.7%	2.1%	10.9	-15.1%[46.1 µM]	?	-21.0
O=[N+]([O-])c1ccccc1-c1cc(-c2cc(Cl)ccc2O)n[nH]1	11.2µM*	6.2%	/	-42.4%	-0.3%	51.2
O=C(N/N=C/c1cnc(N2CCCCC2)s1)c1ccc(Cl)cc1	/	13.3%	/	-23.8%	-0.3%	/
CCc1ccc(C(=O)COC(=O)c2ccc(-c3nnc(-c4ccccc4)o3)cc2)cc1	-2.4%	3.55µM*	4.8	-10.1%[46.1 µM]	11.9%	81.2
CC(=O)c1ccc(OCCCN2CCCCC2)cc1	-7.7%	37.9%[38.3 µM]	15.8	-7.8%[46.1 µM]	-14.0%	29.6
COC(=O)c1ccccc1-c1ccc(C(c2c(C)[nH][nH]c2=O)c2c(C)[nH][nH]c2=O)o1	/	8.8%	/	4.3%	10.7%	/
CC(C)[C@H](NC(=O)c1ccccc1)C(=O)OCC(=O)NCCC1=CCCCC1	-4.2%	-3.7%	/	-9.5%	?	0.8
O=C1CC(c2ccccc2)c2ccccc21 (stereo not given)	/	1.4%	/	2.1%	-8.7%	/
CCN(CC)c1ccc(NS(=O)(=O)c2ccc3c(c2)oc(=O)n3C)c(C)c1	12.6µM*	15.7%[38.3 µM]	3.5	-6.2%[46.1 µM]	?	20.8
Nn1cnnc1SC1CCCCC1NS(=O)(=O)c1ccccc1 (stereo not given)	-5.9%	32.8%[38.3 µM]	0.2	-15.4%[46.1 µM]	10µM*	?
COc1ccc(OCCSc2nnc(-c3cccnc3)n2N)cc1	2.0%	-2.8%	/	9.6%	?	22.9
O=c1cc(CSc2nnnn2-c2ccccc2)nc2scc(-c3ccccc3)n12	-15.0%	16.8%[38.3 µM]	-0.2	-15.4%[46.1 µM]	3.16µM*	?
CCOC(=O)c1ccccc1NC(=O)CN(c1cccc(C)c1C)S(=O)(=O)c1ccccc1	/	/	-3.3	/	/	/
Cc1ccc(Cl)cc1N1CCN(C(=O)Cn2ccc3ccccc3c2=O)CC1	/	/	3.5	-16.5%[46.1 µM]	20µM*	22.7
CC(=O)N(c1nc(CCl)cs1)c1cccc(C)c1C	/	12.1%	/	9.2%	?	/
CCc1ccc(C2C(C#N)=C(N)SC(N)=C2C#N)s1	28.2µM*	-19.5%[38.3 µM]	-12.2	17.1%[46.1 µM]	?	12.8
COc1ccc(N2CCN(C(=O)CSc3nnc4n3C(C)(C)Cc3ccccc3-4)CC2)cc1	-13.8%	-2.5%[38.3 µM]	-4.1	-26.3%[46.1 µM]	22.4µM*	-80.4*
O=C(NC(=S)Nc1ccccc1[N+](=O)[O-])c1ccccc1Cl	/	/	/	-13.2%	/	/
O=CN1CCN(C(C(=O)NC2CCCCC2)c2cc3c(cc2[N+](=O)[O-])OCO3)CC1 (stereo not given)	/	15.9%	/	0.5%	5.01µM*	/
O=C(NCc1cccnc1)C(=O)NCC1OCCN1S(=O)(=O)c1ccc(Cl)cc1 (stereo not given)	-6.1%	2.9%	/	1.9%	12.4%	-118.9*

Source: PubChem
